Test results reported in the supplement of paper PMC6555819.

These sequences were tested on VDR:RXRa (NR concentration 270 nM, RXRa partner concentration 90 nM) (assay: PBM binding z-score (relative to random genomic background probes); higher = stronger binding; sequences stand for … in GC…GCGATTGACAGCGTAGAATGAAGG).
Procedure: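 Protein-binding microarray (Agilent 4x180K custom design, double-stranded 60-nt probes: 5' GC cap, 34-nt variable region, 24-nt constant primer region; full probe sequence given). Purified or IVT nuclear receptor:RXRα heterodimers (3:1 NR:RXRα, mostly 270:90 nM) or homodimers were incubated for 1 h in PBS with 2% milk and no ligand, then detected with Alexa488 antibodies. Fluorescence from o1-orientation probes (~5 replicates averaged) was converted to z-scores against 500 random hg19 background probes. Variable regions are seed direct-repeat (DR0–DR5) sites, all their single-nucleotide variants and half-site ablations.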
Work on AGAACGAGTGCACGCTGAGTTGATAGCAGAGTAG yielded a PBM binding z-score of 2.1.
Sequence TATACAGGGTCACAGGCCAGAGTACGAATGTCGA has a PBM binding z-score of 4.92.
With CTTAGCAGGCCAGGGTCACTCAAGCATTTCGCTT the PBM binding z-score was 2.67.
Sequence ACAGACAGGTGAGTGAAGGTAACTCACCTGGACG has a PBM binding z-score of -0.173.
AGAATTAGGTTATACGTAGATCAGGGAAGAAAGT was tested, and the PBM binding z-score was 0.22.
CCTTACGGGTCCAGGTTATAGCACGGGTGGTACG gave a PBM binding z-score of -0.152.
CCGACTGGGACAGAAAGGTTACCATACCATCCGG gave a PBM binding z-score of 0.351.
With GATTCAGGGTCAAGGCCAGAGTACGCGTATTGAT the PBM binding z-score was 4.89.
Sequence CAAACTACGTCACCGGAAGGTCAAAGTCCGCATG has a PBM binding z-score of 3.23.
AACTCTAGGTAAAAGTTCAGTGAATCCCGAGGAT showed a PBM binding z-score of 1.11.
Work on AGAATGAGATTAAGATCAGGGAAACAGAATACAT yielded a PBM binding z-score of -0.149.
CGTCAAAGTTCAAGGTAACGTACCAGAAAGCAGC was tested, and the PBM binding z-score was 3.87.
ATCGAAAGGTCTTGAGGTGAGTATACAGAAAGGC was tested, and the PBM binding z-score was 0.496.
Sequence TAATATAGGTAAAAGGTGAAAGTCGGTGTGGTAA has a PBM binding z-score of 1.59.
For CCTAGTTGGTCACGAGGTCACACACCGGATATGA, the PBM binding z-score was 4.77.
Work on CGGCCAAGGTCAAGGTCAGTGAAAGAGACTCGAA yielded a PBM binding z-score of 4.68.
In the case of TCTGCTAGGTCAGCGATGGTCAGCTAATCTGCTA, the PBM binding z-score was 0.126.
Sequence GCTTACGGGTCAAACGTTATAGCATGAATAGAAT has a PBM binding z-score of 3.74.
CGTCCAAGGACAGCAGGTCAGTGAAAGCGACGTG gave a PBM binding z-score of -0.0699.
For AGAACGAGGGCAATGAGTTGAGAGCACGGGTGGC, the PBM binding z-score was 4.33.
With CCTCGGAGGACAACAGGAGGTGAGAGCTGCCAGA the PBM binding z-score was -0.342.
AGTCAAAGTTGACTAGGTAACGTAAGATTCAGCT was tested, and the PBM binding z-score was 0.000813.
Work on TCTTGTAGATCAACAGGCGGTTAAGAAAGATCGA yielded a PBM binding z-score of 0.345.
CCGACTGGGGCAAGGTTGCCATAACGCACAGCCA showed a PBM binding z-score of -0.351.
CCTACTGGGCCATTCAGAGGTCTTTGATCATATG showed a PBM binding z-score of -0.301.
Sequence ATCGAAAGGTCGAAGGTGAGTGTACCCACCCGAA has a PBM binding z-score of 3.05.
ATATGTAGGTTAGCTGGGCTCATTCAGACTAGGC showed a PBM binding z-score of -0.0839.
Work on GCCCGGAGGACAAGGTCAGAGCTTTGTCCGTAGA yielded a PBM binding z-score of 1.11.
AATACAGGGTCAACGTAGGCCAGAGTACGCACAG showed a PBM binding z-score of 5.06.
For ACAGACAGGTGATGAAGTTAACTCAGGCTATCAT, the PBM binding z-score was 0.117.
ATCTCTAGGTAAAGTTCAGTGACAGATCGATAGA was tested, and the PBM binding z-score was 1.63.
For TATACAGGGTCAAAGGCCGGAGTACGAATGTCGA, the PBM binding z-score was 4.5.
In the case of TCTCGGAGGCCACGAAAGGTCAGAGCTCGACATC, the PBM binding z-score was 3.62.
In the case of CGAACTAGGTCAAGAACAGTGAATCTCCGCACGC, the PBM binding z-score was 1.04.
TCTTGTAGATGAATAGAGGTTAAGAAAGTGCGCT was tested, and the PBM binding z-score was 1.94.
CCGTCTGGGGCAGAAAGGTTACCATACCATCCGG gave a PBM binding z-score of 0.809.
Sequence TCTAGCAGGCCAGATGGTCACTCAAGAGGTACGG has a PBM binding z-score of -0.443.
Sequence CCTACTGGGCCAAAAAGGTCATTGAAGCCGATAA has a PBM binding z-score of 4.54.
For CCAGACAGGTGAGTAGGTAACTCAGCCTCGATTA, the PBM binding z-score was -0.168.
Work on AATACAGGGTCATCGTATGCCAGAGTACGCACAG yielded a PBM binding z-score of 5.08.
